Assay results from PubChem BioAssay (NCATS).
Results filed as inconclusive are left out. A call without a number means that no potency is given here. Activity calls are given as the source filed them. The call rests on the fitted dose curve; in most records, active means well fitted curve in the direction sought with a large enough effect; inconclusive means small, poorly fitted or top-dose-only effect, or another doubt; inactive means no such curve, though single readings can be large; an effect the other way counts as inactive or inconclusive.

Tests used:
[1] = target: Aldehyde dehydrogenase, mitochondrial (Homo sapiens) (UniProt P05091); experiment: qHTS for Inhibitors of the Aldehyde Dehydrogenase Family (ALDH2) Primary screen (AID 2061308); further: nearly all actives have a fitted effect of over 55% in size
[2] = target: Retinaldehyde dehydrogenase 3 (Homo sapiens) (UniProt P47895); experiment: qHTS for Inhibitors of the Aldehyde Dehydrogenase Family (ALDH1A3) Primary screen (AID 2061315)

Compound | Potency [1] | Potency [2]
O=C(/C=C/c1ccc(F)cc1)Nc1cccc([S+](=O)([O-])Nc2ccccc2F)c1 | inactive | inactive
COC(=O)c1ccc2nc(NC3=NC(c4[nH]ncc4Cl)C4=C(CCCC4=O)N3)oc2c1 (stereo not given) | inactive | inactive
N#Cc1nc(-c2cccc3ccccc23)oc1NC1CNC1 | inactive | inactive
COc1cccc(C2c3c(ncn(-c4ccc5c(c4)OCO5)c3=N)Oc3ccc4ccccc4c32)c1 (stereo not given) | inactive | inactive
c1ccc(CNCc2nnc(-c3cc4ccccc4[nH]3)o2)cc1 | inactive | inactive
C=C1C(=O)OC2CC(C)=C(C(C)CCCOC(C)=O)C(OC(=O)CC(C)CC)C12 (stereo not given) | inactive | inactive
Cc1cc2c(s1)c(C#N)c(C(=O)NCc1ccccc1F)n2C | inactive | inactive
CC(=O)NC(c1ccco1)c1cc(Br)c2cccnc2c1O (stereo not given) | inactive | inactive
C=C(C)C(=O)O[C@H]1[C@H]2C(=C)C(=O)O[C@@H]2C[C@@H](C)[C@@H]2O[C@@H]2C(=O)[C@](C)(O)[C@@H]1OC(=O)C(=C)C | inactive | inactive
O=[S+]([O-])(c1ccc2c(c1)OCCO2)N1CCN([S+](=O)([O-])c2c(Cl)cc(Cl)cc2Br)CC1 | inactive | inactive
CC(=O)Nc1sc2c(c1-c1ccc(C(N)=O)cc1)CCNC2 | inactive | inactive
Cc1ccccc1NS(=O)(=O)c1ccc2c(c1)CCC(=O)N2 | inactive | inactive
O=C(Nc1ccc(S(=O)(=O)Nc2nccs2)cc1)C1CCC2(CCC2)CC1 | inactive | inactive
Cc1ccc(-c2ccc(=O)n(CCN)n2)cc1 | inactive | inactive
O=C1CCC2=C1C1(CCCC1)N=C(Nc1nc3ccccc3o1)N2 | inactive | inactive
CCCn1c(C)nc2c(NCCN3CCCC3)nc(C)nc21 | inactive | inactive
CC(C)(C)OC(=O)NCc1nnc(-c2cc3ccccc3[nH]2)o1 | inactive | inactive
CN1CCC(c2cn(C)c3ccc(OS(=O)(=O)c4c(F)cccc4F)cc23)CC1 | inactive | inactive
CC(C)Cc1ccc(-c2ccc(=O)n(CC(=O)NCCc3ccccc3)n2)cc1 | inactive | inactive
CC(=O)Nc1ccc(C(=O)Nc2ccc(-c3nc4ccccc4[nH]3)cc2)cc1 | inactive | inactive
Cc1csc(CNc2ncnc3ccc(-c4ccc5c(c4)OCCO5)cc23)c1 | inactive | inactive
C[C@@H]1[C@H]2[C@H](O[C@@H]3O[C@H](CO)[C@@H](O)[C@H](O)[C@H]3O)OC=C(C(=O)O)[C@H]2C[C@@H]1O | inactive | inactive

Compound | Potency [1] | Potency [2]
S=C(NCCCc1cnc[nH]1)NCCCN(Cc1ccc(Cl)c(Cl)c1)c1ccc(Br)cn1 | inactive | inactive
CCNC(=O)C1CCN(C(=O)C(C)(C)NC(=O)Nc2ccccc2Cl)CC1 | inactive | inactive
N#CC1=C(NC=NCc2ccccc2)Oc2ccc3ccccc3c2C1c1ccccc1 (stereo not given) | inactive | inactive
O=C(CCc1ccccc1Br)NCCc1nc2ccccc2[nH]1 | inactive | inactive
Cc1ccc(S(=O)(=O)Nc2cnccc2C(=O)Nc2nc(-c3ccc(Cl)c(Cl)c3)cs2)cc1 | inactive | inactive
O=C(Nc1ccc(F)c(C(F)(F)F)c1)Nc1cccc(-c2ccncc2)n1 | inactive | inactive
O=C(O)c1ccc2c(c1)C(=O)N([C@H](Cc1ccc(C(F)(F)F)cc1)C(=O)O)C2=O | inactive | inactive
COc1cc(O)c(C(CC(=O)N2CCCCC2)c2ccc(C)cc2)c(OC)c1 (stereo not given) | inactive | inactive
Cc1ccc(NS(=O)(=O)c2cc3c(cc2NC(C)C)NC(=O)CC3)cc1C | inactive | inactive
COc1cccc(C(=O)Nc2ccc([S+](=O)([O-])Nc3nccs3)cc2)c1O | inactive | inactive
CC(=O)Nc1sc2c(c1-c1ccc(C)cc1)CCNC2 | inactive | inactive
O=S(=O)(Nc1cccc2cccnc12)c1ccccc1 | inactive | inactive
O=C(OCC#CCSc1nnc(-c2cccc3ncccc23)o1)c1ccc(F)cc1 | inactive | inactive
O=S1(=O)N=C(N2CCOCC2)c2ccccc21 | inactive | inactive
Cc1ccc(S(=O)(=O)N2CCN(S(=O)(=O)c3ccc4c(c3)OCCO4)CC2)cc1 | inactive | inactive
Cc1ccc(S(=O)(=O)Nc2ccccc2C(=O)Nc2nc(-c3ccc(Cl)cc3)cs2)cc1 | inactive | inactive
CNc1oc(-c2cccc(Cl)c2)nc1C#N | inactive | inactive
CC1CCC2(C(=O)OC3OC(COC4OC(CO)C(O)C(O)C4O)C(O)C(O)C3O)CCC3(C)C(=CCC4C5(C)CCC(O)C(C)(C(=O)O)C5CCC43C)C2C1(C)O (stereo not given) | inactive | inactive
O=C(Nc1ccc(Cl)nc1)Nc1nnc(-c2ccncc2)s1 | inactive | inactive
Cn1c2ccsc2c2cnn(Cc3ccccc3F)c(=O)c21 | inactive | inactive
Oc1ccc(CNCc2ccccc2F)c2cccnc12 | inactive | inactive
CCOC(=O)C1CCN(C(=O)CNC(=O)Nc2ccccc2Cl)CC1 | inactive | inactive

Compound | Potency [1] | Potency [2]
Cc1cc2c(s1)c1cnn(Cc3cccc(C(F)(F)F)c3F)c(=O)c1n2C | inactive | inactive
COc1ccc(NC(=O)c2[nH]c(C)c(C(C)=O)c2C)cc1S(=O)(=O)Nc1cccc(C#N)c1 | inactive | inactive
O=C1CCc2cc([S+](=O)([O-])NC3CCOCC3)ccc2N1 | inactive | inactive
COc1ccc(C2=Nn3c(nnc3-c3ccccc3OC)SC2)cc1O[C@H]1CCOC1 | inactive | inactive
CC1(C)CC[C@]23CO[C@@]4(CCC5[C@@]6(C)CC[C@H](O[C@@H]7OC[C@H](O[C@@H]8O[C@H](CO)[C@@H](O)[C@H](O)[C@H]8O[C@@H]8OC[C@@H](O)[C@H](O)[C@H]8O)[C@H](O)[C@H]7O[C@@H]7O[C@H](CO)[C@@H](O)[C@H](O)[C@H]7O)[C@@](C)(CO)C6CC[C@@]5(C)[C@]4(C)C[C@H]2O)[C@@H]3C1 (stereo not given in full) | inactive | inactive
O=C(c1ccc2c(c1)ncn2-c1ccc(C(F)(F)F)cc1)N1CCCCC1 | inactive | inactive
C=CCOc1cc(Cl)ccc1C(=O)NCCN(CC)CC | inactive | inactive
O=C(Nc1cc(C(F)(F)F)cc(C(F)(F)F)c1)Nc1nnc(-c2ccncc2)s1 | inactive | inactive
Cc1cnc(-c2ccccc2C(C)C)nc1NCc1ccc(-c2ccc(F)nc2)cc1 | inactive | inactive
CCc1ccc(NC(=O)C(=O)NNC(=O)Cc2ccc(Cl)c(Cl)c2)cc1 | inactive | inactive
O=S(=O)(Nc1nccs1)c1ccc(NCc2cc(Cl)ccc2O)cc1 | inactive | inactive
COc1ccc(C(=O)N(Cc2ccccc2)Cc2cccs2)c(O)c1 | inactive | inactive
CCOc1ccc(CNc2ccc(-c3nc4ccccc4[nH]3)cc2)cc1 | inactive | inactive
O=C(Nc1ccc(Br)c(Br)c1)Nc1nnc(-c2cccnc2)s1 | inactive | inactive
Cc1ccc(OCCn2c(CCNC(=O)COc3ccccc3Br)nc3ccccc32)cc1 | inactive | inactive
CC1=C(CC(=O)O)c2cc(F)ccc2C1=Cc1ccc(S(C)(=O)=O)cc1 | inactive | inactive
Cc1ccc(S(=O)(=O)Nc2cnccc2C(=O)Nc2nc(-c3ccc(C)c(C)c3)cs2)cc1 | inactive | inactive
FC(F)(F)c1ccccc1-c1nc(NCc2ccc(-c3cccnc3)cc2)c2[nH]cnc2n1 | inactive | inactive
O=[S+]([O-])(Nc1ccc(C2CCNCC2)cc1)c1ccc(NCc2ccc(Br)cc2O)cc1 | inactive | inactive
Cc1cc(-c2nc(Nc3ccc(F)c(F)c3)c3ccccc3n2)cc(C)n1 | inactive | inactive
Cc1cc(C)nc(NC(=S)N2CCN(c3ccc(C(F)(F)F)cn3)CC2)c1 | inactive | inactive
CCCn1c(C)nc2c(NCCOC)nc(C)nc21 | inactive | inactive

Compound | Potency [1] | Potency [2]
FC(F)(F)c1ccccc1-c1nc(NCc2ccc(Br)cc2)c2ccccc2n1 | inactive | inactive
Cc1cc2c(s1)c1c(C)nn(Cc3ccc(F)cc3)c(=O)c1n2C | inactive | inactive
OCC#CCSc1nnc(-c2cccc3ccccc23)o1 | inactive | inactive
O=C(Cn1nc(-c2cccnc2)ccc1=O)NCCc1ccccc1 | inactive | inactive
COc1ccc(C2=Nn3c(nnc3-c3ccccc3F)SC2)cc1OCC1CC1 | inactive | inactive
O=S1(=O)N=C(Oc2cccc(-c3ccccc3)c2)c2ccccc21 | inactive | inactive
CC(=O)Nc1sc2c(c1-c1cccc3ccccc13)CCNC2 | inactive | inactive
CS(=O)(=O)c1ccc(C(=O)OCC(=O)N2CCC(c3ccccc3)CC2)cc1[N+](=O)[O-] | inactive | inactive
Cc1cc2c(s1)c1cnn(Cc3cc(F)ccc3F)c(=O)c1n2C | inactive | inactive
O=S(=O)(c1ccc2c(c1)OCCO2)N1CCN(S(=O)(=O)c2cc(F)c(Br)cc2F)CC1 | inactive | inactive
Cc1nc(NC2CCCCC2)c2nc(-c3ccccc3)n(CCCN3CCOCC3)c2n1 | inactive | inactive
O=C(COC(=O)CNC(=O)C1CCCCC1)Nc1ccccc1Cl | inactive | inactive
Cc1cc(C)nc(NC(=S)N2CCN(c3ccc(Cl)c(Cl)c3)CC2)c1 | inactive | inactive
Clc1ccccc1-c1ccc2ncnc(NCc3cccs3)c2c1 | inactive | inactive
COc1ccc(CSc2nc3ncc(Br)cc3[nH]2)cc1F | inactive | inactive
COc1cc([C@H]2O[C@H](c3cc(OC)c4c(c3)OCO4)[C@H](C)[C@H]2C)cc(OC)c1OC | inactive | inactive
COc1ccc(C(=O)Nc2ccc(-c3nc4ccccc4[nH]3)cc2)cc1F | inactive | inactive
COc1ccccc1-c1nc2ccccc2s1 | inactive | inactive
O=C(OCC#CCSc1nnc(-c2cccc3ccccc23)o1)c1cccc2[nH]ccc12 | inactive | inactive
